Pf growth 48h: inhibits P. falciparum growth in the first generation, 48 h; P. falciparum luciferase growth in erythrocytes, 48 h; Potency, µM (top dose mostly 28.7 µM), hits mostly inhibitors; 310,000 compounds, 5.9% hits
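Growth was read as firefly luciferase luminescence after a 48 h, 37 C, 5% CO2 exposure of compounds to reporter-bearing P. falciparum cultures (0.1% parasitemia, 2% hematocrit final) in Albumax-supplemented RPMI 1640.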
AmpC inh no detg: blocks E. coli AmpC beta-lactamase in detergent-free assay. Potency, µM (titrated, usually from 57.1 µM), most hits filed as inhibitors. P00811. 330,000 compounds, 0.52% hits. AmpC nitrocefin hydrolysis, absorbance 480 nm, 0.0001% Triton; note: nearly all actives have a fitted effect of over 20% in size
Target sequence (P00811 whole entry, looked up): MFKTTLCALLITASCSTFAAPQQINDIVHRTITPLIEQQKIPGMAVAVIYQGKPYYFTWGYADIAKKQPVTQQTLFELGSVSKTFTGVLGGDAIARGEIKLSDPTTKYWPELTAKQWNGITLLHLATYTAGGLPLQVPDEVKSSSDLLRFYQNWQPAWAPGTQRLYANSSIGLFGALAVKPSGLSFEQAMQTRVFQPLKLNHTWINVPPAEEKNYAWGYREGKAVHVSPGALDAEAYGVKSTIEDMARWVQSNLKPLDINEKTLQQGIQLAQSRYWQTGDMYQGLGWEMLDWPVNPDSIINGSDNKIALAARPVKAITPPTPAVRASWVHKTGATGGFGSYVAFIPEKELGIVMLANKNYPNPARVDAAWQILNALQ
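AmpC (5.3 nM in the dispensed reagent) in 20 mM phosphate pH 7.0 with 0.01% (detergent screen) or 0.0001% Triton X-100 was preincubated with compounds for 15 min at room temperature. Nitrocefin was then added from an 800 uM solution, and hydrolysis was followed at 480 nm.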
AmpC detergent: AmpC beta-lactamase inhibition with detergent present; P00811; 370,000 compounds, 0.041% hits; AmpC hydrolysis of nitrocefin, absorbance 480 nm, 0.01% Triton; Potency, µM (doses to about 114 µM), hits mostly inhibitors; note: nearly all actives have a fitted effect of over 25% in size
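20 mM phosphate pH 7.0 + 0.01% (detergent screen) or 0.0001% Triton X-100; 5.3 nM AmpC reagent; cpd preinc 15 min RT; nitrocefin (800 uM stock) to start; A480 q20 s × 4 min; Activity was normalised to no-enzyme and no-compound control wells.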
Sm TGR block: S. mansoni TGR enzyme inhibition; Q962Y6; purified TGR, DTNB reduction, TNB absorbance 405 nm; Potency, µM (doses to about 114 µM), usual class: inhibitors; 360,000 compounds, 3% hits; note: nearly all actives have a fitted effect of over 60% in size
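Kinetic colorimetric format: TGR-catalysed, NADPH-driven DTNB reduction monitored via TNB absorbance. Enzyme dispensed at 20 nM; compound exposure 15 min at room temperature before reaction start.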
SARS PLP yeast: blocks SARS-CoV papain-like protease in a yeast assay; S. cerevisiae expressing SARS-CoV PLpro, growth rescue; 330,000 compounds, 0.19% hits; Potency, µM (series often up to 32.9 µM), hits mostly activators; calls by dose curve; note: nearly all actives have a fitted effect of over 55% in size
Pf growth 96h: P. falciparum growth inhibition at 96 hours; P. falciparum luciferase reporter growth, 96 h; Potency, µM (top dose mostly 28.7 µM), usual class: inhibitors; 320,000 compounds, 6.9% hits; AID 504834
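Luminescence readout: decreased luciferase signal marks inhibited growth of reporter-expressing P. falciparum in infected red cells (2% hematocrit, 0.05% parasitemia final), exposed to compound two generations (96 h, 37 C, 5% CO2).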
Numbers stand for hits. Rows were chosen to be rich in hits. Some 12% of all compounds tested hit in one or more screens of this group. Unless noted, calls come from the whole dose curve; as a rule, active = well fitted curve in the direction sought with a large enough effect; inconclusive = small, poorly fitted or top-dose-only effect, or another doubt; inactive = no such curve, though single readings can be large; an effect the other way counts as inactive or inconclusive.

How did COc1ccc(-c2cc3nc(-c4ccccc4)cc(N4CCCC(O)C4)n3n2)cc1 (stereo not drawn) do in these assays?
Pf growth 48h: 8.3µM; AmpC inh no detg: inactive; AmpC detergent: inactive; Sm TGR block: inactive; SARS PLP yeast: inactive; Pf growth 96h: inactive

How did CC1(C)CC(CC(=O)Nc2nccs2)(c2ccccc2)CCO1 (stereo not drawn) do in these assays?
Pf growth 48h: inconclusive; AmpC inh no detg: inactive; AmpC detergent: inactive; Sm TGR block: inactive; SARS PLP yeast: inactive; Pf growth 96h: inactive

Results for COc1ccc(C)c2sc(N(CCCN(C)C)C(=O)c3ccc4c(c3)OCCO4)nc12 ?
Pf growth 48h: 9.28µM; AmpC inh no detg: inactive; AmpC detergent: inactive; Sm TGR block: inactive; SARS PLP yeast: inactive; Pf growth 96h: 8.28µM

What do the screens show for `Cc1ccc(NC(=O)Cc2sc(C)nc2-c2ccc(C)cc2)cc1`?
Pf growth 48h: inactive; AmpC inh no detg: inactive; AmpC detergent: inactive; Sm TGR block: inactive; SARS PLP yeast: inactive; Pf growth 96h: inconclusive

Results for COc1ccc(C(=O)c2coc3ccc(O)c(CN4CCCCC4)c23)cc1 ?
Pf growth 48h: 7.4µM; AmpC inh no detg: 40µM; AmpC detergent: inactive; Sm TGR block: inactive; SARS PLP yeast: inactive; Pf growth 96h: inactive

Results for CCOc1ccc(N(CC)C(=O)c2nn(-c3ccc(OC)cc3)c(=O)c3c2c2ccccc2n3C)cc1 ?
Pf growth 48h: 1.47µM; AmpC inh no detg: inactive; AmpC detergent: inactive; Sm TGR block: inactive; SARS PLP yeast: inactive; Pf growth 96h: inconclusive

How did CCn1cc(C(=O)NCCCOC(C)C)c(=O)c2cc(S(=O)(=O)N3CCC(C)CC3)ccc21 do in these assays?
Pf growth 48h: inconclusive; AmpC inh no detg: inactive; AmpC detergent: inactive; Sm TGR block: inactive; SARS PLP yeast: inactive; Pf growth 96h: 1µM

How did COc1ccc(-n2c(Cc3cccn3C)nnc2SCC(=O)NCc2ccc(F)cc2)cc1 do in these assays?
Pf growth 48h: 8.28µM; AmpC inh no detg: inactive; AmpC detergent: inconclusive; Sm TGR block: inactive; SARS PLP yeast: inactive; Pf growth 96h: inactive

How did C=CCNC(=O)CN1CCN(C(c2ccccc2)c2ccccc2)CC1 do in these assays?
Pf growth 48h: inconclusive; AmpC inh no detg: inactive; AmpC detergent: inactive; Sm TGR block: inactive; SARS PLP yeast: inactive; Pf growth 96h: 13µM

How did O=C(Cn1c(=O)n(-c2ccccc2Cl)c(=O)c2sc3ccccc3c21)NC1CCCCC1 do in these assays?
AmpC detergent: inactive; Sm TGR block: inactive

Results for O=C(CN1CCC(C(=O)c2ccc(Cl)cc2)CC1)Nc1ccc2c(c1)OCCO2 ?
Pf growth 48h: inactive; AmpC inh no detg: inactive; AmpC detergent: inactive; Sm TGR block: inactive; SARS PLP yeast: inactive; Pf growth 96h: inactive

How did COc1cc(C2NC(C(=O)O)Cc3c2[nH]c2ccccc32)cc(OC)c1OC (stereo not drawn) do in these assays?
Pf growth 48h: inactive; AmpC inh no detg: inactive; AmpC detergent: inactive; Sm TGR block: inactive; SARS PLP yeast: inactive

Screening data from PubChem.
